CatB mix inh = inhibitors of human cathepsin B in compound mixtures; inhibition, %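 (ten-compound pools at 5 µM per compound and 50 µM total)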; Purified cathepsin B, AMC dipeptide fluorescence; hit rate 0.06% among 62,000; P07858; in the data active = inhibition above about 22%, passing the limit was not always enough; inconclusive = no clear call, values can overlap the other calls
CatB block = blocks human cathepsin B protease activity | P07858 | purified cathepsin B, fluorogenic substrate, fluorescence | inhibition, %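 (tested at 10 µM)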 | hit rate 0.1% among 63,000 | AID 453; in the data active = inhibition above about 21%
Cdc25B inh = human M-phase inducer phosphatase 2 inhibition | recombinant Cdc25B, OMFP fluorescence Ex485/Em525 | inhibition, %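 (compounds tested at 10 µM final in the well)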 | hit rate 0.1% among 65,000 | P30305; in the data active = inhibition above about 50%
CatL block = blocks human cathepsin L protease activity | inhibition, %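 (tested at 10 µM)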 | purified cathepsin L, fluorogenic substrate, fluorescence | hit rate 0.17% among 58,000; in the data active = inhibition above about 45%
Target sequence (P07711 114-288 limits assumed): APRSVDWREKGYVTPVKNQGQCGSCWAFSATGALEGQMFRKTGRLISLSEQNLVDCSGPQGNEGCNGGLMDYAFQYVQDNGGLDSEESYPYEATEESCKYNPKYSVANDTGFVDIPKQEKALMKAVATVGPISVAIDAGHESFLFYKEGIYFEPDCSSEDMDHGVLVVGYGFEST
Target sequence (P07711 292-333 limits assumed): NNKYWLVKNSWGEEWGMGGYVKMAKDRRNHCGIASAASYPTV
CatS block = blocks human cathepsin S protease activity; hit rate 0.06% among 62,000; P25774; recombinant cathepsin S, AMC dipeptide fluorescence, pooled mixtures; inhibition, %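 (tested at 5 µM per compound within 10-compound mixtures)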; in the data active = inhibition above about 32%, passing the limit was not always enough; inconclusive = no clear call, values can overlap the other calls
Target sequence (P25774 115-331 limits assumed): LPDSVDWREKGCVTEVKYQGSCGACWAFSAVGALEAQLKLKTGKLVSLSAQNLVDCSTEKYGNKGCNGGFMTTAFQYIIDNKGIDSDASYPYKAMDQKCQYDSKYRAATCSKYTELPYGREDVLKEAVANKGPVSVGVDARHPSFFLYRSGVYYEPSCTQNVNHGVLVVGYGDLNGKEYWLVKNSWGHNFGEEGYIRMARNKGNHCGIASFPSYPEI
DUSP1 inh = human dual specificity phosphatase 1 inhibition | hit rate 0.15% among 65,000 | inhibition, %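 (compounds tested at a single concentration somewhere between 10 and 100 µM)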 | P28562 | recombinant MKP-1, OMFP hydrolysis fluorescence;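 active = inhibition above about 50%, limit read from the data; inconclusive = inhibition over screen mean plus 3 SD, below that limit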
Hits are given with their value; . = inactive; ? = inconclusive; / = no result shown. Rows were chosen to be rich in hits. Some 0.5% of all compounds tested hit in one or more screens of this group.

SMILES | CatB mix inh | CatB block | Cdc25B inh | CatL block | CatS block | DUSP1 inh
N#C/C(=C(/O)CSc1nnc(Cc2cccs2)n1C1CCCCC1)c1nc2ccccc2[nH]1 | . | . | . | / | . | 52
O=C(O)c1ccccc1C(=O)NCc1ccccc1 | . | . | . | . | . | .
O=C(O)/C(=C1/OC(=O)c2ccccc21)c1ccccc1 | . | . | . | . | . | .
O=c1cc(CSc2ccccn2)[nH]c(=O)[nH]1 | . | . | . | . | 41 | .
CC(NC(=O)c1ccc2c(c1)OCO2)C1CCCO1 (stereo not drawn) | . | . | . | . | . | 56
Cn1c(CSc2nnc(SCc3ccccc3)s2)nc2ccccc21 | . | . | 74 | . | . | .
O=C(O)CSc1ccccn1 | . | . | . | . | . | .
C=CCn1c(NC(=O)c2ccccc2)c(C#N)c2nc3ccccc3nc21 | . | . | . | . | . | .
COc1ccc(OC)c(C2C(C#N)=C(N)Oc3cc(C)n(Cc4ccccn4)c(=O)c32)c1 (stereo not drawn) | / | . | . | 63 | / | .
O=C(O)c1ccc2c(c1)N(Cc1ccccc1)C(=O)c1ccccc1S2=O (stereo not drawn) | . | . | 66 | / | . | .
COc1ccc(CN2CC(C(=O)NCCCN3CCOCC3)CC2=O)cc1 (stereo not drawn) | . | . | 65 | . | . | .
Cc1nnc(SCCn2c(N3CCN(c4ccccc4)CC3)nc3c2c(=O)n(C)c(=O)n3C)s1 | . | . | . | . | . | .
NC(N)=NS(=O)(=O)c1ccc(N)cc1 | . | . | . | . | . | .
COc1ccc(CCNC(=O)C2CCN(S(=O)(=O)c3cc(OC)ccc3OC)CC2)cc1 | . | . | . | 46 | . | .
Cc1ccc(S(=O)(=O)N(C)CC(=O)N2CCCc3ccccc32)cc1 | . | . | . | . | . | .
COc1ccc(S(=O)(=O)NC(CC(=O)N2CCc3ccccc32)c2ccco2)cc1 (stereo not drawn) | . | . | . | 49 | . | .
CC(C)CCNC(=O)[C@H](CC(C)C)NC(=O)[C@H]1O[C@@H]1C(=O)O | 100 | / | . | 99 | / | .
O=C1c2ccccc2-c2onc3ccc(NCc4ccco4)c1c23 | / | . | . | . | / | .
CCOc1ccc(NC2=NC(C(=O)NCc3ccccc3)CC(=O)N2)cc1 (stereo not drawn) | . | . | . | 55 | . | .
COc1ccccc1-c1cc(C(F)(F)F)nc(N2CCN(c3ccc(F)cc3)CC2)n1 | . | . | . | . | . | .
COc1ccc(-n2c(Cc3cccn3C)nnc2SCC(=O)NCc2ccccc2Cl)cc1 | . | . | . | 101 | . | .
CCOC(=O)COc1nc(OC)nc(N2CCOCC2)n1 | . | . | . | . | . | .
CCN(CC)CCNC(=O)c1cc2c(=O)n(C)c3ccccc3c2n1C | . | . | . | . | 48 | .
Nc1nonc1-c1nc2ccccc2n1Cc1ccccc1 | 43 | . | . | . | . | .
COc1ccc(CN2CC(C(=O)NCCCN3CCCCCC3)CC2=O)cc1 (stereo not drawn) | . | . | . | . | . | .
SMILES | CatB mix inh | CatB block | Cdc25B inh | CatL block | CatS block | DUSP1 inh
Cn1cccc1Cc1nnc(SCC(=O)NCC2CCCO2)n1-c1ccc(F)cc1 (stereo not drawn) | . | . | . | 46 | . | .
COc1ccc(C(=O)C(OC(=O)CNC(=O)c2ccco2)c2ccccc2)cc1 (stereo not drawn) | . | 21 | . | 68 | . | .
c1ccc2sc(SN3CCOCC3)nc2c1 | . | . | . | . | . | .
c1ccc(SCc2nc(-c3ccncc3)no2)cc1 | . | . | . | . | . | 74
O=C(COc1ccccc1Cl)NCc1ccncc1 | . | . | . | . | . | .
Cc1onc(-c2ccccc2Cl)c1C(=O)Nc1ccc(-n2nncc2-c2ccco2)cc1 | . | . | . | . | . | .
CC(=O)Nc1ccc(S(=O)(=O)/N=C2\SCCN2S(=O)(=O)c2ccc(NC(C)=O)cc2)cc1 | . | . | . | 79 | . | .
O=C(O)CCN1C(=O)c2ccccc2C1=O | . | . | . | . | . | .
CN1CCN(S(=O)(=O)c2ccc(N3CCN(S(=O)(=O)/C=C/c4ccccc4)CC3)nc2)CC1 | . | . | . | 91 | . | .
Cc1cccc(N2CCN(S(=O)(=O)c3ccc4c(c3)CCN4C(=O)CCC(=O)O)CC2)c1C | . | . | . | . | . | 51
O=C(O)c1ccccc1C(=O)NCc1ccc(F)cc1 | . | 21 | . | . | . | .
CCc1ccc(OCc2nnc(SCCN3CCOCC3)n2C)cc1 | . | . | . | . | . | .
CC(C)CC(NC(=O)C(CC(C)C)NC(=O)OC(C)(C)C)C(=O)O (stereo not drawn) | . | . | . | . | . | .
Cc1nn(-c2ccccc2)c(C)c1C(=O)OCC(=O)c1c(N)n(CC(C)C)c(=O)n(C)c1=O | . | . | . | . | . | .
Nc1nonc1-c1nc2ccccc2n1CC(=O)NC1CCCC1 | . | . | . | . | . | .
CC(=O)N=c1c(C#N)cc2c(=O)n3cccc(C)c3nc2n1CC(C)C | . | . | . | . | . | .
COc1nc2c(C)cccc2cc1-c1noc(-c2ccncc2)n1 | . | . | . | . | . | .
COC(=O)c1[nH]c2cccc(Cl)c2c1NC(=O)CN(C)C1CCCCC1 | . | . | . | . | . | .
c1cncc(-c2nc(Oc3ccc(-c4nnco4)cc3)c3c4c(sc3n2)CCCC4)c1 | . | . | . | . | . | .
CN(C)CCNC(=O)c1cc2c(=O)n(C)c3ccccc3c2n1C | . | . | . | . | 82 | .
COc1ccccc1CN(Cc1ccco1)S(=O)(=O)c1ccc(-n2cnnn2)c(OC)c1 | . | . | . | . | 60 | .
COc1ccc(Cn2nnnc2C(c2cc3cccc(C)c3[nH]c2=O)N2CCOCC2)cc1 (stereo not drawn) | . | . | 52 | . | . | .
CCCn1nnc(NC(=O)c2cc(Br)cc(Br)c2OC)n1 | / | . | . | . | / | 50
COc1ccc(-n2c(Cc3cccn3C)nnc2SCC(=O)NCc2ccc(F)cc2)cc1 | . | . | . | . | . | .
C/C(N)=N\S(=O)(=O)c1ccc(Cl)cc1 | . | 29 | . | . | . | .
COc1nc(OC/C(N)=N/O)nc(N2CCOCC2)n1 | . | . | 66 | . | . | .
O=C(Nc1ccc(O)cc1)c1ccc(C(=O)c2ccccc2)o1 | . | . | . | . | . | .
O=S(=O)(c1ccc(Oc2ccc(S(=O)(=O)N3CCOCC3)cc2)cc1)N1CCOCC1 | . | . | . | . | . | .

Screens: PubChem BioAssay, several laboratories
